Some test systems named below: SR leukemia; RPMI-8226 leukemia; OVCAR-5 ovarian; OVCAR-4 ovarian; SK-OV-3 ovarian; IGROV1 ovarian; OVCAR-3 ovarian; HS 578T breast; T-47D breast; BT-549 breast; MDA-MB-435 melanoma; SW-620 colon; MCF7 breast; HCT-116 colon; HCC-2998 colon; KM12 colon; OVCAR-8 ovarian; NCI/ADR-RES ovarian.
Assay in all cases: NCI-60 one-dose screen, 48 h (100 = growth as untreated, 0 = no growth, -100 = all killed)
Common to all, as to details: 10 µM unless noted

Compounds without any hit were thinned out: in the full panel of roughly 83,000, 20% have a hit.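 Single-concentration screen, 48 h exposure, 96-well plates. Endpoint: percent growth. Below 10 = active.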 A number with no mark means an inactive call. The source made the active and inactive calls.

In the case of `Oc1ccc(CSc2nnc(-c3ccc(Cl)cc3)n2-c2ccccc2)c2cccnc12`, the growth in the assay on SR leukemia was 31%; in the assay on RPMI-8226 leukemia, 16.4%; in the assay on OVCAR-5 ovarian, 57.7%; in the assay with OVCAR-4 ovarian it was 38%; in the assay with SK-OV-3 ovarian, 32.6%; in the assay with IGROV1 ovarian it was 24.2%. For the same compound, the growth in the assay on OVCAR-3 ovarian is 25.3%; in the assay on HS 578T breast, 25.8%; in the assay on T-47D breast, 48.9%; in the assay on BT-549 breast, 35.7%; in the assay on MDA-MB-435 melanoma it was 17.1%; in the assay with SW-620 colon, 23.9%. Also, the growth in the assay with MCF7 breast is 9.16% (active); in the assay with HCT-116 colon it was 13.3%; in the assay on HCC-2998 colon it was 32.8%; in the assay on KM12 colon, 21.3%.

`Nc1nc(Nc2ccccc2SSc2ccccc2Nc2nc(N)nc(-c3ccc4ccccc4c3)n2)nc(-c2ccc3ccccc3c2)n1`: the growth was -25.5% (active) in the assay with SR leukemia; 84.3% in the assay with RPMI-8226 leukemia; 99.3% in the assay on OVCAR-5 ovarian; 83.9% with OVCAR-4 ovarian; 112% with SK-OV-3 ovarian; 47.6% with IGROV1 ovarian. In addition, the growth with OVCAR-3 ovarian is 106%; with HS 578T breast it was 86.2%; in the assay with T-47D breast, 74.9%; with MDA-MB-435 melanoma, 85.2%; in the assay on SW-620 colon, 104%; in the assay with MCF7 breast it was 76%. Besides, the growth in the assay with HCT-116 colon was 57.9%; in the assay on HCC-2998 colon, 120%; with KM12 colon, 51.5%.

With `COc1ccc2c(c1)c(CC(=O)[Se]CC#N)c(C)n2C(=O)c1ccc(Cl)cc1`, the growth in the assay with SR leukemia is 3.49% (active); in the assay with OVCAR-8 ovarian, 6.34% (active); in the assay on OVCAR-5 ovarian, -13.6% (active); in the assay on OVCAR-4 ovarian, 27.7%; with SK-OV-3 ovarian, 34%; in the assay on IGROV1 ovarian it was -14.3% (active). Also, the growth is 13.9% in the assay with OVCAR-3 ovarian; 28.3% in the assay with HS 578T breast; -13.8% (active) with NCI/ADR-RES ovarian; 22.4% in the assay on T-47D breast; 75.9% in the assay on BT-549 breast; 26.5% in the assay on MDA-MB-435 melanoma. The growth in the assay on SW-620 colon is -32.7% (active); with MCF7 breast, 17.3%; in the assay on HCT-116 colon, -46.7% (active); in the assay with HCC-2998 colon, -4.68% (active); in the assay on KM12 colon, -5.24% (active).

On to `N#Cc1c(NC(=O)c2cccc(C(F)(F)F)c2F)sc2c1CCC(=O)C2`, for which the growth in the assay on SR leukemia was 0.648% (active); in the assay with OVCAR-8 ovarian it was 11.7%; in the assay with OVCAR-5 ovarian, -6.14% (active); in the assay with OVCAR-4 ovarian, -36.3% (active); in the assay on SK-OV-3 ovarian, 5.3% (active); in the assay with IGROV1 ovarian, -0.691% (active). In addition, the growth with OVCAR-3 ovarian was -40.5% (active); with HS 578T breast it was -17% (active); in the assay on NCI/ADR-RES ovarian, -3.6% (active); with T-47D breast, -3.25% (active); with BT-549 breast, -22.7% (active); in the assay with MDA-MB-435 melanoma, -30.5% (active). Moreover, the growth was 0.65% (active) with SW-620 colon; 2.17% (active) with MCF7 breast; -50.9% (active) in the assay with HCT-116 colon; -29.6% (active) with HCC-2998 colon; -42.7% (active) in the assay on KM12 colon.

For `COc1cc(OC)cc(C(=O)Nc2cccc(C#Cc3cccc4[nH]nc(N)c34)c2)c1`, the growth was 16.6% with SR leukemia; 31.2% in the assay with OVCAR-8 ovarian; 39.5% with OVCAR-5 ovarian; 53.9% in the assay on OVCAR-4 ovarian; 39.1% with SK-OV-3 ovarian; 20.4% with IGROV1 ovarian. Moreover, the growth in the assay on OVCAR-3 ovarian is 12.2%; in the assay with HS 578T breast, -21.9% (active); with NCI/ADR-RES ovarian, 34.2%; with T-47D breast, 31.2%; in the assay with BT-549 breast, 33.7%; with MDA-MB-435 melanoma it was -38.1% (active). Further, the growth with SW-620 colon is 15.9%; in the assay with MCF7 breast, 26.2%; in the assay with HCT-116 colon it was 13%; in the assay with HCC-2998 colon, 43.3%; with KM12 colon it was 12%.

With `COc1ccc(N2CCN(C3=C(Cl)C(=O)C(C)=C(C)C3=O)CC2)cc1`, the growth was 78.6% in the assay with SR leukemia; 100% in the assay with OVCAR-8 ovarian; 110% in the assay on OVCAR-5 ovarian; 99.7% in the assay on OVCAR-4 ovarian; 96.7% in the assay with SK-OV-3 ovarian; 103% in the assay on IGROV1 ovarian. In addition, the growth in the assay on OVCAR-3 ovarian was 113%; with HS 578T breast it was 103%; with NCI/ADR-RES ovarian, 101%; in the assay with T-47D breast, 30%; in the assay on BT-549 breast, 117%; with MDA-MB-435 melanoma, 105%. In addition, the growth with SW-620 colon was 113%; in the assay on MCF7 breast, 92.1%; in the assay on HCT-116 colon, 99.3%; in the assay with HCC-2998 colon it was 111%; in the assay with KM12 colon, 107%.

Turning to `CC(=O)N1N=C(c2cccc(-n3cccc3)c2)CC1c1cccc(F)c1` (centres undefined), the growth is 96.2% in the assay on SR leukemia; 93.7% with RPMI-8226 leukemia; 95.8% in the assay on OVCAR-5 ovarian; 101% with OVCAR-4 ovarian; 97.3% with SK-OV-3 ovarian; 96.9% in the assay on IGROV1 ovarian. The growth with HS 578T breast was 91%; with NCI/ADR-RES ovarian, 95.9%; with T-47D breast, 89%; with BT-549 breast, 126%; in the assay with MDA-MB-435 melanoma it was 102%; with SW-620 colon, 96%. Also, the growth was 75.1% in the assay on MCF7 breast, 92.5% with HCT-116 colon, 106% in the assay on HCC-2998 colon and 103% with KM12 colon.

In the case of `Cc1ccc2c(c1)C13C(=C2Br)CCCN1C(=O)c1ccccc13` (centres undefined), the growth is 47.2% in the assay on SR leukemia; 99.5% with OVCAR-8 ovarian; 96.6% in the assay on OVCAR-5 ovarian; 91.8% with OVCAR-4 ovarian; 96.2% with SK-OV-3 ovarian; 88.5% in the assay on IGROV1 ovarian. The growth in the assay with OVCAR-3 ovarian is 94.8%; in the assay with HS 578T breast it was 94.3%; with NCI/ADR-RES ovarian it was 88.4%; in the assay on T-47D breast, 86.8%; with BT-549 breast, 104%; in the assay with MDA-MB-435 melanoma, 54.8%. Also, the growth with SW-620 colon was 93.7%; with MCF7 breast it was 74.3%; in the assay with HCT-116 colon it was 96.5%; in the assay with HCC-2998 colon it was 113%; in the assay on KM12 colon, 91.5%.

Regarding `CC(C)(C)n1cc(-c2ccnc(NCCCNS(=O)(=O)c3cccc(F)c3)n2)c(-c2ccc(Cl)c(O)c2)n1`, the growth is 94.1% in the assay with SR leukemia; 118% with OVCAR-8 ovarian; 109% in the assay with OVCAR-5 ovarian; 101% in the assay on OVCAR-4 ovarian; 105% with SK-OV-3 ovarian; 103% with IGROV1 ovarian. Also, the growth in the assay on OVCAR-3 ovarian is 109%; with HS 578T breast it was 101%; in the assay on NCI/ADR-RES ovarian, 101%; in the assay with T-47D breast, 75.1%; with BT-549 breast, 95.6%; in the assay on MDA-MB-435 melanoma it was 101%. The growth in the assay with SW-620 colon is 116%; in the assay with MCF7 breast, 97.9%; with HCT-116 colon, 88.6%; with HCC-2998 colon it was 114%; with KM12 colon it was 92.9%.

These data come from PubChem BioAssay (NCI).
